Vaccinia Venus: inhibitors of vaccinia virus (Venus reporter) | Potency, µM (highest dose often 36.5 µM), without a hit: at the top dose activity change, negative = inhibition, hits mostly inhibitors | Vaccinia virus Venus reporter expression, fluorescence | actives 0.46% (n = 330,000); calls by dose curve; tested in A549 cells; note: % is set by controls: 0 for no effect and ±100 for the full control effect; nearly all actives have a fitted effect of over 30% in size
AmpC no deterg: inhibitors of E. coli AmpC beta-lactamase without detergent; AID 485341; actives 0.52% (n = 330,000); Potency, µM (highest dose often 57.1 µM), for inactives: at the highest dose activity change, negative = inhibition, actives largely listed as inhibitors; AmpC nitrocefin hydrolysis, absorbance 480 nm, 0.0001% Triton;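 note: plate controls were no compound for no effect and no enzyme for full effect; nearly all actives have a fitted effect of over 20% in size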
Target sequence (P00811 whole entry, looked up): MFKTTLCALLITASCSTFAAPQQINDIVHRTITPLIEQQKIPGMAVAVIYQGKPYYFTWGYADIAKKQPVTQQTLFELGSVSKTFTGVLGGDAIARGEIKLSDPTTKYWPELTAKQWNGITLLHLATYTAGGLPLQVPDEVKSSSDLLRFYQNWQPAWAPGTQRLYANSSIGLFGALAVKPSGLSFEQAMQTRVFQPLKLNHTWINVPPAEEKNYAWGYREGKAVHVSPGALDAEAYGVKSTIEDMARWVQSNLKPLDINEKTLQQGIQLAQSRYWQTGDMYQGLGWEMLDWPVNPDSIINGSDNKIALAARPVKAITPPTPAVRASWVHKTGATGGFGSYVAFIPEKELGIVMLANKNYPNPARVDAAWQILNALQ
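20 mM phosphate pH 7.0 + 0.01% (detergent screen) or 0.0001% Triton X-100; 5.3 nM AmpC reagent; cpd preinc 15 min RT; nitrocefin (800 uM stock) to start; A480 q20 s × 4 min; Activity was normalised to no-enzyme and no-compound control wells.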
SARS PLpro yeast: SARS-CoV PLP inhibition in yeast; S. cerevisiae expressing SARS-CoV PLpro, growth rescue; Potency, µM (doses to about 32.9 µM), for inactives: at the top dose activity, positive = growth rescue, usual class: activators; actives 0.19% (n = 330,000); AID 485353; calls by dose curve; note: 0% is about no effect; nearly all actives have a fitted effect of over 55% in size
AmpC detergent: blocks E. coli AmpC beta-lactamase in detergent assay; AmpC hydrolysis of nitrocefin, absorbance 480 nm, 0.01% Triton; actives 0.041% (n = 370,000); Potency, µM (doses to about 114 µM), inactives show at the top dose activity change, negative = inhibition, actives largely listed as inhibitors;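 note: 0% = no-compound wells and -100% = no-enzyme wells; nearly all actives have a fitted effect of over 25% in size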
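20 mM phosphate pH 7.0 + 0.01% (detergent screen) or 0.0001% Triton X-100; 5.3 nM AmpC reagent; cpd preinc 15 min RT; nitrocefin (800 uM stock) to start; A480 q20 s × 4 min; Activity was normalised to no-enzyme and no-compound control wells.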
Vaccinia mCherry: vaccinia inhibition (mCherry reporter); actives 0.63% (n = 310,000); Vaccinia virus mCherry reporter infection, fluorescence; Potency, µM (series often up to 36.5 µM), inactives show at the top dose activity change, negative = inhibition, actives largely listed as inhibitors; AID 720579; calls by dose curve; tested in A549 cells; note: % is set by controls: 0 for no effect and ±100 for the full control effect; nearly all actives have a fitted effect of over 35% in size
The depositor's hits bear a star; i = inactive; ? = inconclusive; / = no result given; [ ] = remark or other dose. An excerpt weighted towards active compounds, which were near 1.3% of everything screened. Unless noted, calls come from the whole dose curve; as a rule, active = well fitted curve in the direction sought with a large enough effect; inconclusive = small, poorly fitted or top-dose-only effect, or another doubt; inactive = no such curve, though single readings can be large; an effect the other way counts as inactive or inconclusive. Potency is the fitted concentration of half-maximal effect.

SMILES	Vaccinia Venus	AmpC no deterg	SARS PLpro yeast	AmpC detergent	Vaccinia mCherry
O=c1[nH]c(=O)n(Cc2ccccc2)c(O)c1C=NCCCn1ccnc1	-7%	-8%	-2%	-12%	/
CCN(CC(=O)Nc1cc(Cl)ccc1C)C(=O)CCS(=O)(=O)c1ccc(Cl)cc1	?	77%	-4%	3%	11µM*
Nc1ccc(Cn2ccc3c4c(N)nc(N)nc4ccc32)cc1	?	/	/	/	0.35µM*
COc1ncccc1C(=O)N1CCOc2ccc(C(O)C(c3ccccc3)c3ccccc3)cc2C1 (configuration not stated)	-14%	/	/	/	-19%
O=C(CCS(=O)(=O)c1ccc(Br)s1)Nc1cc(C(F)(F)F)cc(C(F)(F)F)c1	?	/	/	5%	13µM*
C=CCN(C)CCCCCCOc1ccc(C(=O)c2ccc(Br)cc2)c(F)c1	?	/	/	/	-24%
COC1CCC(OC2CC(C3(C)CCC4(CC(O)C(C)C(C(C)/C=C(\C)C(=O)C(C)CC(C)C(=O)O)O4)O3)OC3(OC(C4OC(O)(CO)C(C)CC4C)CC3C)C2C)OC1C (configuration not stated)	7.9µM*	/	/	/	6.3µM*
COc1ccc(CCN2CCC(Nc3nc4ccccc4n3Cc3ccc(F)cc3)CC2)cc1	10µM*	88%	0%	-7%	11µM*
CCOc1ccccc1CNC(=O)C1CCN(c2nnc(C)c3c(C)n(-c4ccc(C)cc4)nc23)CC1	11µM*	110%	0%	0%	11µM*
Cc1ccc(-c2cc(-c3ccc4c(c3)NC(=O)CO4)nc3c2COc2ccc(C)cc2-3)cc1	?	/	/	2%	?
COCCNC(=S)N/N=C(\C)c1ccc(OC(F)F)cc1	/	-9%	1%	-10%	/
CSc1ccc(CNC(=O)Cn2nc(N3CCN(c4ccccc4)CC3)ccc2=O)cc1	-9%	/	/	?	-13%
Cc1c(C(=O)NCc2cccc(F)c2)sc2ncnc(NCC3CCCO3)c12 (configuration not stated)	8%	/	/	/	-9%
O=C(CCSCc1cnn(-c2ccccc2)c1-n1cccc1)NCc1ccc(Cl)cc1	3%	/	/	-8%	16%
Cc1ccc(-c2cn3c(n2)sc2cc(C(=O)NCCCN4CCCCCC4)ccc23)cc1	?	/	/	4%	?
CNc1c(Cl)cc(C=O)cc1Cl	-9%	/	/	/	25%
CN(CC1COc2ccccc2O1)c1nc(-c2cccnc2)nc2ccccc12 (configuration not stated)	-15%	31%	-11%	?	?
COc1ccc(C2CC(c3cccc(Cl)c3)n3nc(N)nc3N2)cc1 (configuration not stated)	-3%	0.89µM*	1%	?	-3%
CC1Cn2c(C(=O)NCc3cccc(Br)c3)cc3cccc(c32)S1 (configuration not stated)	-6%	/	/	23%	-11%
CCCNC(=O)C1(C)CCCN(C(=O)c2cccnc2Oc2ccccc2)C1 (configuration not stated)	-2%	/	/	/	4%
CC1(C)N=C(N)N=C(N)N1CCCCc1ccccc1	1µM*	/	/	/	0.71µM*
CC(=O)c1cccc(NC(=O)c2cc3c(s2)-c2c(C)cccc2OC3)c1	20µM*	/	/	-3%	11µM*
CCCn1c(CNc2ccc(Br)cc2)nc2ccccc21	?	-33%	-23%	-16%	11µM*
COc1ccc(N=c2nc(-c3ccc(C)cc3)n(-c3ccccc3)s2)cc1	?	/	/	/	-29%
COc1ccc(CCNC(=O)c2cc3sc(Cl)cc3n2C)cc1OC	-10%	50µM*	-17%	?	i
SMILES	Vaccinia Venus	AmpC no deterg	SARS PLpro yeast	AmpC detergent	Vaccinia mCherry
c1cnc2c(c1)ccc1cccnc12	?	-27%	3%	?	3.5µM*
Cc1cc2occ(CC(=O)Nc3nnc(C4CC4)s3)c2cc1C	-1%	-25%	-1%	0%	/
CC(C)(C)c1ccc(OCCCC(=O)NNC(=O)c2ccccc2O)cc1	?	-48%	6%	?	14µM*
CC1(C)C2CC=C(/C=N/NC(=S)NCCc3ccccc3)C1C2 (configuration not stated)	-17%	-19%[2.29 µM]	-1%	1%	-25%
CCCCc1c(C)nc2c(-c3ccc(Cl)cc3)c(C)[nH]n2c1=O	?	/	/	-2%	11µM*
C1=Cc2ccccc2/C1=C\c1cc[cH-]c1.[Fe+2].c1cc[cH-]c1	6%	/	/	/	-12%
Cc1cc(C)n2nc(S(=O)(=O)NC3CCCCC3)nc2n1	/	2.5µM*	7%	-10%	/
N#Cc1c(C(F)(F)F)cc(=O)n2c1[nH]c1ccccc12	?	-13%	-21%	-1%	10µM*
O=C(COC(=O)c1ccc(NS(=O)(=O)c2cccs2)cc1O)Nc1nc2ccccc2s1	/	1.6µM*	1%	1%	/
COc1ccc(/C(C)=N/NC(=O)c2cc(-c3cccnc3)nc3ccccc23)cc1	-6%	-13%	5%	?	-4%
CN(CC(=O)NCCC1=CCCCC1)S(=O)(=O)c1ccc2c(c1)CCC(=O)N2	-9%	3.2µM*	2%	?	i
COc1ccc(C)cc1NC(=O)C(Sc1nncn1C)c1ccccc1 (configuration not stated)	-5%	54%	-1%	-8%	i
CCCN1C(=O)SC(CC(=O)Nc2ccc(C)cc2)C1=O (configuration not stated)	-2%	-25%	11µM*	-14%	/
CC(C)N(CCO)Cc1nc(N2CCOCC2)c2cc(Cl)ccc2n1	0%	/	/	/	-8%
CC(NC(=O)Nc1ccc(Cl)cc1)C(c1cccs1)N1CCOCC1 (configuration not stated)	1%	2.5µM*	1%	?	27%
O=C1NC[C@H](c2ccccc2)N(CCCCC2CCCCC2)C1=O	?	/	/	/	2.2µM*
Cc1ccc2c(c1)CN(CCNC(=O)c1cc3ccccc3oc1=O)CC(C)O2 (configuration not stated)	1%	/	/	/	-7%
Cc1ccc(C(=O)N/C(=C\c2ccc(-c3ccc(Cl)cc3)o2)C(=O)NCCCN(C)C)cc1	13µM*	272%	0%	?	?
Cc1ccc(-c2nn(-c3ccccc3)cc2/C=N/n2c(-c3ccncc3)n[nH]c2=S)cc1	-4%	-24%	-4%	0%	-8%
COc1cccc(CNc2ncnc3sc(C(=O)N4CCOCC4)c(C)c23)c1OC	-6%	/	/	/	-20%
Cc1cccc(C)c1NC(=O)C(NS(=O)(=O)c1ccc2c(c1)CCC(=O)N2)c1ccccc1 (configuration not stated)	3%	/	/	6%	-12%
Nc1cc(-c2ccccc2)nn1S(=O)(=O)c1ccc(F)cc1	?	-33%	6%	?	10µM*
COC(=O)c1cc(S(=O)(=O)Nc2cccc(-c3ccno3)c2)c[nH]1	-17%	/	/	/	?
Cc1[nH]n2c(=O)cc(-c3ccc(Cl)cc3)nc2c1-c1ccccc1	?	/	/	1%	8.9µM*
Cc1noc(C)c1COc1ccc(C(=O)NNC(=O)c2ccccc2O)cc1	?	-17%	-2%	?	3.5µM*

High-throughput results: PubChem BioAssay, National Center for Advancing Translational Sciences (NCATS)
